Screening data: PubChem, several laboratories
MCL1 BIM primary: MCL1-BIM-BH3 interaction inhibition (human) | inhibition, % at 10.9 µM | hit rate 0.68% among 320,000 | GST-MCL1 / FITC-Bim-BH3 fluorescence polarization | Q07820 | AID 2057;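 active means inhibition above the mean inhibition of all tested compounds plus 3 SD, set per campaign, cut at about 40% in these data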;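 further: higher means more loss of mP so more displacement of Bim peptide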
Target sequence (Q07820 whole entry, looked up): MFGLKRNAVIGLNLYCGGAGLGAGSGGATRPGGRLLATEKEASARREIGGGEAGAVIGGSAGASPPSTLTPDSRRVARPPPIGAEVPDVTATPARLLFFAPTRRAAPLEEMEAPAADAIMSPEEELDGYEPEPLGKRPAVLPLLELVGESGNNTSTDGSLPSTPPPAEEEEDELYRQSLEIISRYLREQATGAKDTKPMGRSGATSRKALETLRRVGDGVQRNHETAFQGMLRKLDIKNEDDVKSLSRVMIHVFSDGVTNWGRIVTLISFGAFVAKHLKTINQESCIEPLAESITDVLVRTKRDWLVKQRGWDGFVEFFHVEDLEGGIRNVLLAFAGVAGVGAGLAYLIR
Mcl-1 Bim block: inhibitors of Bim-Mcl-1 interaction, human | Q07820 | Bead-based flow cytometry, Bim peptide-Mcl-1 binding | inhibition, % at 10 µM | hit rate 0.1% among 190,000 | AID 1009; in the data active means inhibition above about 40%
GLD-1 TGE inh: GLD-1-TGE RNA interaction inhibition (C. elegans). purified GLD-1 + fluorescein TGE RNA, fluorescence polarization. inhibition, % at 5.96 µM. hit rate 0.44% among 320,000;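 active means percent inhibition above a per-plate cutoff, the plate mean of test compounds plus 3 SD, cut at about 30% in these data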
BCLXL inh: blocks human Bcl-xL binding to Bim BH3 peptide; AID 2129; hit rate 0.7% among 320,000; inhibition, % at 10.9 µM; GST-Bcl-xL / FITC-Bim BH3 peptide fluorescence polarization;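 active means inhibition above the mean of all tested compounds plus 3 SD, cutoff set per campaign, cut at about 30% in these data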;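 further: inhibitors lower millipolarization by displacing the labeled peptide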
Target sequence (Q07817 whole entry, looked up): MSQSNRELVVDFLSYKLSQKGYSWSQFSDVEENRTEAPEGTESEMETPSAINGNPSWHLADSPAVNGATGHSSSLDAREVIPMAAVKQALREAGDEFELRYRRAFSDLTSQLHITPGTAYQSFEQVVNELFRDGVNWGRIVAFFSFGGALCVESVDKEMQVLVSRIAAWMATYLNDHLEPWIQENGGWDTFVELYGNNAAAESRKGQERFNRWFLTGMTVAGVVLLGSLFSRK
Mcl1-Noxa inh: disrupts binding of human Mcl-1 to Noxa peptide; AID 1022; hit rate 1.5% among 220,000; TR-FRET Mcl-1/Noxa peptide binding, 2 h; inhibition, % at 21.7 µM; Q07820;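 active means compounds that cut the protein-peptide binding signal by more than 50% relative to plate controls in a single-dose test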;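 further: His-tagged Mcl-1 with rhodamine Noxa BH3 peptide and terbium anti-His antibody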
Mcl1 Bid PPI: disrupts binding of human Mcl-1 to Bid peptide; Q07820; inhibition, % at 21.7 µM; TR-FRET Mcl-1/Bid-Dy647 peptide binding, 1536-well; AID 1021; hit rate 0.97% among 220,000;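 active means compounds that cut the binding signal by more than half at the single screening dose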;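 further: His-tagged Mcl-1 with europium anti-His antibody binding Bid BH3 peptide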
BCLXL inh confirm: Bcl-xL (human) inhibition, MCL1 counter-screen confirmation; inhibition, % at 10.9 µM; hit rate 54% among 1,700; AID 2166; shares compounds with MCL1 BIM primary; GST-Bcl-xL / FITC-Bim BH3 peptide FP binding;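 active means inhibition above a cutoff equal to the mean inhibition of all tested compounds plus 3 SD, cut at about 30% in these data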
MCL1 inh confirm: confirmation of human MCL1 and BIM-BH3 interaction inhibitors; AID 2168; inhibition, % at 10.9 µM; GST-MCL1 / FITC-Bim-BH3 fluorescence polarization; shares compounds with MCL1 BIM primary; hit rate 61% among 1,700;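 active means inhibition above the average of all tested compounds plus 3 SD, cut at about 40% in these data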
Of the large screens only hits and unclear results are named; the others gave an inactive call (follow-up assays come after a bar, where shown). The list is not random: actives were taken first. Their share in the collection is about 2.3%.

Cn1cccc1/C=C(/C#N)c1ccc(F)cc1	none
O=C1NCC(COCc2ccccc2)O1 (centres undefined)	MCL1 BIM primary 54 | BCLXL inh confirm inactive | MCL1 inh confirm inactive
CN(C(=O)COC(=O)CCCN1C(=O)c2cccc3cccc(c23)C1=O)C1CCS(=O)(=O)C1 (centres undefined)	none (no result: Mcl-1 Bim block, Mcl1-Noxa inh, Mcl1 Bid PPI)
O=C(CCn1c(=O)oc2ccc(Cl)cc21)N1CCN(Cc2ccccc2)CC1	none (no result: Mcl-1 Bim block, Mcl1-Noxa inh, Mcl1 Bid PPI)
O=C(CCN1C(=O)/C(=C\C=C\c2ccccc2)SC1=S)Nc1ccccc1C(=O)O	MCL1 BIM primary 43 (no result: Mcl-1 Bim block, Mcl1-Noxa inh, Mcl1 Bid PPI) | BCLXL inh confirm inactive | MCL1 inh confirm inactive
CCn1c(SC(C)C(=O)O)nc2sc3c(c2c1=O)CCC3 (centres undefined)	MCL1 BIM primary 44, Mcl1-Noxa inh 67 | BCLXL inh confirm inactive | MCL1 inh confirm 52
O=C(NC(=S)Nc1cccc(S(=O)(=O)NC2=NCCC2)c1)c1cc(-c2ccco2)nc2ccccc12	MCL1 BIM primary 54, BCLXL inh 44, Mcl1-Noxa inh 65 (no result: Mcl-1 Bim block) | BCLXL inh confirm 39 | MCL1 inh confirm 42
COc1cc(C)c(Br)cc1S(=O)(=O)NCCCN1CCOCC1	none
O=C(c1ccccc1)c1c2c(cc3sc4ccccc4[n+]13)-c1cccc3cccc-2c13	MCL1 BIM primary 116, GLD-1 TGE inh 55, BCLXL inh 95 | BCLXL inh confirm 62 | MCL1 inh confirm 71
COc1cc(/C=N/n2c(COc3ccccc3)n[nH]c2=S)cc(Br)c1O	none (no result: Mcl-1 Bim block, Mcl1-Noxa inh, Mcl1 Bid PPI)
Cc1c(C(=O)NC(C)c2ccc(-n3ccnc3)cc2)cccc1[N+](=O)[O-] (centres undefined)	none (no result: Mcl-1 Bim block, Mcl1-Noxa inh, Mcl1 Bid PPI)
O=C(CCc1nnc(CCCCc2ccccc2)o1)NCCN1CCOC1=O	none
COc1ccccc1/C=N/OC(=O)c1ccc(C)cc1	none
Cc1ccc2c(c1)NC(=O)C(CC(=O)NC1CCCCC1C)O2 (centres undefined)	none
COc1cccc(CNC(=O)COC(=O)/C(C#N)=C/c2ccc(N(C)C)cc2)c1	MCL1 BIM primary 136, GLD-1 TGE inh 123, BCLXL inh 117 (no result: Mcl-1 Bim block, Mcl1-Noxa inh, Mcl1 Bid PPI) | BCLXL inh confirm 89 | MCL1 inh confirm 116
N#Cc1ccccc1NC(=S)NC(=O)c1cccnc1	none (no result: Mcl-1 Bim block, Mcl1-Noxa inh, Mcl1 Bid PPI)
Cc1ccc(NC(=O)CC2(CC(=O)O)CCCC2)c(C)c1	none (no result: Mcl-1 Bim block, Mcl1-Noxa inh, Mcl1 Bid PPI)
COc1cnn(Cc2ccccc2)c(=O)c1SCc1ccccc1	none
O=C(C[n+]1cc(Br)cc2ccccc21)c1ccc(Br)cc1	MCL1 BIM primary 94, BCLXL inh 58 (no result: Mcl-1 Bim block, Mcl1-Noxa inh, Mcl1 Bid PPI) | BCLXL inh confirm 55 | MCL1 inh confirm 74
COc1ccc(S(=O)(=O)/N=C2/NC(=O)/C(=C\c3cc(OC)c(OC)cc3[N+](=O)[O-])S2)cc1	none
O=C(O)/C=C/C(=O)NCc1ccccc1	none
CC(C)C1OC2(C)OC(=N)C1(C#N)C(C#N)(C#N)C2c1ccccc1 (centres undefined)	MCL1 BIM primary 103, GLD-1 TGE inh 79, BCLXL inh 80 | BCLXL inh confirm 32 | MCL1 inh confirm 48
O=C(Nc1cccc(S(=O)(=O)NC2=NCCC2)c1)c1cc(-c2ccco2)nc2ccccc12	MCL1 BIM primary 94, Mcl1-Noxa inh 99 (no result: Mcl-1 Bim block) | BCLXL inh confirm inactive | MCL1 inh confirm 74
CC1CCc2nc3ccc(S(=O)(=O)N4CCC(C(=O)O)CC4)cc3c(C(=O)O)c2C1 (centres undefined)	none (no result: Mcl-1 Bim block, Mcl1-Noxa inh, Mcl1 Bid PPI)
COCCN1C(=O)Cc2c1nc(N)c1c(N)nc(N3CCN(c4ccc(F)cc4)CC3)c(C#N)c21	MCL1 BIM primary 42, Mcl1-Noxa inh 61 | BCLXL inh confirm inactive | MCL1 inh confirm inactive
c1ccc(-c2cn3nc4c(nc3n2)CCCC4)cc1	MCL1 BIM primary 130, GLD-1 TGE inh 91, BCLXL inh 112 | BCLXL inh confirm 78 | MCL1 inh confirm 97
O=C(CSc1nnc(SCc2ccccc2)s1)N/N=C/C=C\c1ccco1	MCL1 BIM primary 43, Mcl1-Noxa inh 54 | BCLXL inh confirm 31 | MCL1 inh confirm 59
O=C(O)c1ccc(-n2cccc2/C=N\NC(=O)c2cc3cc(Br)ccc3o2)cc1	MCL1 BIM primary 62, Mcl1-Noxa inh 92 (no result: Mcl-1 Bim block) | BCLXL inh confirm inactive | MCL1 inh confirm 57
Cc1ccc(N=Nc2c(O)n(CN3CCOCC3)c3ccccc23)cc1	MCL1 BIM primary 78, GLD-1 TGE inh 89, BCLXL inh 96 | BCLXL inh confirm inactive | MCL1 inh confirm inactive
O=C(O[C@@H]1OC2COC(=O)c3cc(O)c(O)c(O)c3-c3c(cc(O)c(O)c3O)C(=O)O[C@@H]([C@H]1O)[C@@H]2O)c1cc(O)c(O)c(O)c1	MCL1 BIM primary 91, BCLXL inh 62, Mcl1-Noxa inh 113 | BCLXL inh confirm 74 | MCL1 inh confirm 87
Cn1c(=O)c(Nc2ccc(Cl)cc2)c2c3c(cccc31)C(=O)c1ccccc1-2	MCL1 BIM primary active, GLD-1 TGE inh 172, BCLXL inh active | BCLXL inh confirm 162 | MCL1 inh confirm 197
Cc1cc(C)nc(NC(=O)c2c(-c3c(Cl)cccc3Cl)noc2C)n1	none
O=C(O)/C=C/C(=O)NCc1ccccn1	MCL1 BIM primary 50, GLD-1 TGE inh 36, BCLXL inh 52 | BCLXL inh confirm 48 | MCL1 inh confirm 52
Cc1c2ccccc2nc2c(F)c(N(C)C)c(F)c(F)c12	MCL1 BIM primary 122, GLD-1 TGE inh 99, BCLXL inh 114 | BCLXL inh confirm 120 | MCL1 inh confirm 134
NC(=O)c1cc[n+](Cc2ccc([N+](=O)[O-])cc2)cc1	none (no result: Mcl-1 Bim block, Mcl1-Noxa inh, Mcl1 Bid PPI)
N#CC1=C(N)C(C#N)(C#N)C(c2ccncc2)C2CN(C(=O)OCc3ccccc3)CC=C12 (centres undefined)	none
O=C(O)CCCN1C(=O)/C(=C/C=C/c2ccco2)SC1=S	MCL1 BIM primary 80, BCLXL inh 46, Mcl1-Noxa inh 94 (no result: Mcl-1 Bim block) | BCLXL inh confirm inactive | MCL1 inh confirm inactive
O=C(O)CC1S/C(=N/N=C/c2ccc(-c3ccc(Cl)c([N+](=O)[O-])c3)o2)NC1=O (centres undefined)	MCL1 BIM primary 41 | BCLXL inh confirm inactive | MCL1 inh confirm inactive
COc1ccc(N2CCN(C(=O)NC3CCCCC3)CC2)cc1	none
Cc1ccc(Sc2ccc(C(=O)N3CCOCC3)cc2[N+](=O)[O-])cc1	none (no result: Mcl-1 Bim block, Mcl1-Noxa inh, Mcl1 Bid PPI)
Cc1ccc(NC(=O)CC2SC3=NCCCN3C2=O)c(C)c1 (centres undefined)	MCL1 BIM primary 112, GLD-1 TGE inh 82, BCLXL inh 110 (no result: Mcl1-Noxa inh) | BCLXL inh confirm 51 | MCL1 inh confirm 56
O=c1/c(=C\c2cccnc2)sc2nc3ccccc3n12	none (no result: MCL1 BIM primary, GLD-1 TGE inh, BCLXL inh)
Cc1ccc(NC2CCCN(C(=O)c3cccs3)C2)cc1C (centres undefined)	none (no result: Mcl-1 Bim block, Mcl1-Noxa inh, Mcl1 Bid PPI)
CN1/C(=C\C=N\NC(=O)c2ccc(O)cc2)C(C)(C)c2ccccc21	MCL1 BIM primary 47, GLD-1 TGE inh 32, BCLXL inh 39 | BCLXL inh confirm inactive | MCL1 inh confirm inactive
CCC(=O)N/N=C(\C)CC(=O)Nc1ccc2c(c1)OCCO2	none
COc1ccc(OC)c(S(=O)(=O)Nc2cc3c4c(c2)C(C)C(=O)N4CCC3)c1 (centres undefined)	none (no result: Mcl-1 Bim block, Mcl1-Noxa inh, Mcl1 Bid PPI)
